For 40 compounds, Potency results are on record in PubChem BioAssay (Tox21).

Molecules are shown by their SMILES. Records with an inconclusive call do not appear. A call without a number means that no potency is given here. Calls of active or inactive are those of the source. The call rests on the fitted dose curve; in most records, active means well fitted inhibition curve with a large enough effect in the repeat runs; inconclusive means weak or mixed curves; inactive means flat fitted curve, though single readings scatter.

Sequence of Luciferin 4-monooxygenase (Photinus pyralis) (P08659 whole entry, looked up): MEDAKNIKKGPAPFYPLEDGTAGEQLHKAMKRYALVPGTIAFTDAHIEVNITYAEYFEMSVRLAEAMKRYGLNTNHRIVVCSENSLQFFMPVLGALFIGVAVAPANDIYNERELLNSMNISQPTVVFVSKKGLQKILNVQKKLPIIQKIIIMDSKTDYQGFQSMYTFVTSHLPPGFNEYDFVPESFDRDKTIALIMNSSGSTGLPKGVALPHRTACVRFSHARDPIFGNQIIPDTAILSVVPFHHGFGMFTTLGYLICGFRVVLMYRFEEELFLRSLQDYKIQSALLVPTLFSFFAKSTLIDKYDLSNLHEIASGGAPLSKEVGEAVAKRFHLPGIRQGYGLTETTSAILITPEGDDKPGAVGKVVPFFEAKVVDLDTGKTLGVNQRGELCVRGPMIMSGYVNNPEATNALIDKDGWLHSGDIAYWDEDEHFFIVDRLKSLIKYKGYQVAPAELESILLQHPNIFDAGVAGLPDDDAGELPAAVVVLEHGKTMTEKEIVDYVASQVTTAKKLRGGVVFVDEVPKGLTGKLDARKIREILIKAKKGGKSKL

The assay has as its target Luciferin 4-monooxygenase (Photinus pyralis) (UniProt P08659). The experiment in a line: qHTS assay to identify small molecule inhibitors of firefly luciferase (AID 1224835). Further: nearly all actives have a fitted effect of over 25% in size. The note with it: purified P. pyralis luciferase, luminescence inhibition; series mostly up to 115 µM. The source says:
U.S. Tox21 Program National Center for Advancing Translational Sciences [NCATS] NIH Chemical Genomics Center [NCGC] U.S. Environmental Protection Agency [EPA] National Institutes of Environmental Health Sciences [NIEHS] National Toxicology Program [NTP] U.S. Food and Drug Administration [FDA] Tox21 Assay Overview: Firefly (Photinus pyralis) luciferase is one of the most commonly used transcriptional reporters. Firefly luciferase reporter-gene assays are generally considered one of the most sensitive assay types (Wood, 1995; Wood, 1998). However, it was initially observed, in 1991, by Thompson et al., that compounds that resemble the substrates of firefly luciferase (FLuc) can act as competitive inhibitors of the enzyme, and that these compounds, upon interaction with luciferase in the cell, can actually stabilize the protein and increase its half-life. Previous profiling work by other groups to determine the prevalence of compounds that affect FLuc enzymatic activity (PubChem AID 411) identified that ~3% of the MLSMR library (then at ~72K) inhibited FLuc. […] Thus the Tox21 10K library is profiled for activity against FLuc using a biochemical assay of purified FLuc and KM concentrations of FLuc substrates (D-luciferin and ATP).
These assay plates were then treated with 23nL of compound or DMSO using a Kalypsys pin tool, which allows for delivery of a 6-point interplate titration of each compound to the assay plate (quantitative HTS.) 1 uL of firefly luciferase mix (containing 50 mM Tris acetate, pH 7.6, 0.04 uM P. pyralis luciferase, 0.01% Tween, 0.05% BSA and dH2O) was then delivered by FRD to each well. Luciferase activity was then measured using a ViewLux CCD imager.
(In general: In qHTS, concentration-response curves come from the screen itself.)
For `O=C(O)c1ccccc1[N+](=O)[O-]`, the Potency result is “inactive”.
On to `CC(C)(Cc1c[nH]c2ccccc12)NCC(O)COc1ccccc1C#N` (stereo not given), for which the Potency result was “inactive”.
Under `C=CC(=O)OCCCCCCCCCC` stands “inactive”; under `COc1cccc([C@H](O)C2CCN(CCc3ccc(F)cc3)CC2)c1OC`, “inactive”; under `CCCCCCCCC(=O)OCC(C)OC(=O)CCCCCCCC` (stereo not given), “inactive”.
For the compound `CCOC(=O)CC(O)(CC(=O)OCC)C(=O)OCC`, the Potency result was “inactive”.
With `Cc1cc(SC2=C(O)C[C@@](CCc3ccc(N)cc3)(C(C)C)OC2=O)c(C(C)(C)C)cc1CO` the entry was “inactive”; with `CCCc1ccc(OC)cc1`, “inactive”.
Consider `O=Cc1ccc([N+](=O)[O-])cc1`, for which the Potency result is “inactive”.
On to `Cc1nc(C)c(C)nc1C`, for which the Potency result is “inactive”.
Regarding `CCCC(=O)OCc1ccccc1`, the Potency result was “inactive”.
As for `CCCCCCCCCCCCN1CCOCC1`, the Potency result is “inactive”.
With `C=CC(C)CCC=C(C)C` (stereo not given) the entry was “inactive”; with `O=C(O)CNc1ccccc1`, “inactive”.
With `CCOc1cc(OCC)c(C(C)=O)cc1OCC` the entry was “inactive”; with `Cc1c(-c2cccnc2)c2ccccc2n1CCCCC(=O)O`, 39.9 µM (active).
With `O=C(N[C@@H](Cc1ccccc1)[C@@H](O)C(=O)N1C[C@@H](O)[C@@H](O)C1)c1cc2cc(Cl)ccc2[nH]1` the entry was “inactive”.
As to `CNc1ccccc1`, the Potency entry was “inactive”.
With `CCC(CC)C(=O)O` the entry was “inactive”; with `O=C(Nc1ccccc1)c1cc([N+](=O)[O-])ccc1Cl`, “inactive”.
Under `CCC[Si](OC)(OC)OC` stands “inactive”; under `Cc1ccccc1CCO`, “inactive”.
In the case of `O=C(O)c1ccc2cc(O)ccc2c1`, the Potency was 62.4 µM (active).
With `O=C(O)c1ccc(O)c(O)c1` the entry was “inactive”; with `CCCC1CCCC(=O)O1` (stereo not given), “inactive”; with `CCOC(OCC)OCC`, “inactive”.
Under `CC(=O)Nc1ccn(C2COC(COC(=O)c3ccccc3)O2)c(=O)n1` (stereo not given) stands “inactive”; under `CCOc1ccc2c(c1)C(C)CC(C)(C)N2` (stereo not given), 31.7 µM (active); under `CCN(CC)CC(=O)OCC(=O)[C@@]1(O)CC[C@H]2[C@@H]3CCC4=CC(=O)CC[C@]4(C)[C@H]3[C@@H](O)C[C@@]21C`, “inactive”.
Take `CCC(=O)O[C@@H]1C[C@H]2CC[C@]1(C)C2(C)C`: the Potency entry is “inactive”.
With `CCCCCCCCS` the entry was “inactive”; with `O=C(OCCN1CCOCC1)c1cccnc1Nc1cccc(C(F)(F)F)c1`, “inactive”; with `CC(=O)Nc1cccc(N)c1`, “inactive”.
Under `COc1cc(C)c(Cc2cnc(N)nc2N)cc1OC` stands “inactive”; under `O=C(Cl)c1ccc(F)c(Cl)c1`, “inactive”; under `Oc1ccc(CCNCCCCCCNCCc2ccccc2)cc1O`, “inactive”.
With `CC(=O)c1cccnc1` the entry was “inactive”; with `Cc1c(Cl)cccc1Nc1ccccc1C(=O)O`, “inactive”; with `CCOc1ccc(NC(C)=O)cc1N`, “inactive”.
For the compound `CC(C)CCCCCCCOC(=O)c1ccc(C(=O)OCCCCCCCC(C)C)c(C(=O)OCCCCCCCC(C)C)c1`, the Potency result was “inactive”.
